Reference: ChEMBL document CHEMBL2218924, “A broad activity screen in support of a chemogenomic map for kinase signalling research and drug discovery” (Biochem J, 2013)

How the values were obtained:
[1] = molecular target: Serine/threonine-protein kinase SIK1 (Homo sapiens) (UniProt P57059); conditions: at 10 µM
[2] = molecular target: Tyrosine-protein kinase SYK (Homo sapiens) (UniProt P43405); conditions: at 1 µM
[3] = molecular target: Tyrosine-protein kinase SYK (Homo sapiens) (UniProt P43405); conditions: at 10 µM
[4] = molecular target: T1, Mitogen-activated protein kinase kinase kinase 7 (Homo sapiens) (UniProt O43318); conditions: at 1 µM
T1 sequence (whole entry): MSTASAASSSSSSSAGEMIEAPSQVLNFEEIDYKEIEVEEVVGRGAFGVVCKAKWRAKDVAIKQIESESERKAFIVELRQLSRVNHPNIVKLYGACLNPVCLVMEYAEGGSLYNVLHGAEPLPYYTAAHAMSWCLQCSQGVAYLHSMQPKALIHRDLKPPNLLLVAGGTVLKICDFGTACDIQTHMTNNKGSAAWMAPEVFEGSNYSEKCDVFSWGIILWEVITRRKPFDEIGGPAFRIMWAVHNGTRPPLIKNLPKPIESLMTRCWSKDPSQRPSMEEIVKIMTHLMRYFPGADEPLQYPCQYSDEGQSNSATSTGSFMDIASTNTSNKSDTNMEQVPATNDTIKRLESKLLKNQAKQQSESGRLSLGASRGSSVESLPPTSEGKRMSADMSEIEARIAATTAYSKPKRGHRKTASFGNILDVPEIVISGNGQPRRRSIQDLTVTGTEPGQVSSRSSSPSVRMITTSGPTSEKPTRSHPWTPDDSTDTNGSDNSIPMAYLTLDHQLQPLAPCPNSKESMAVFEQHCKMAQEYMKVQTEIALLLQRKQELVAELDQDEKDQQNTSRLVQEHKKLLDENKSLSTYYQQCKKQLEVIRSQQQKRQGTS

[5] = molecular target: T1, Mitogen-activated protein kinase kinase kinase 7 (Homo sapiens); conditions: at 10 µM
[6] = molecular target: T2, Serine/threonine-protein kinase TAO1 (Homo sapiens) (UniProt Q7L7X3); conditions: at 1 µM
T2 sequence (whole entry): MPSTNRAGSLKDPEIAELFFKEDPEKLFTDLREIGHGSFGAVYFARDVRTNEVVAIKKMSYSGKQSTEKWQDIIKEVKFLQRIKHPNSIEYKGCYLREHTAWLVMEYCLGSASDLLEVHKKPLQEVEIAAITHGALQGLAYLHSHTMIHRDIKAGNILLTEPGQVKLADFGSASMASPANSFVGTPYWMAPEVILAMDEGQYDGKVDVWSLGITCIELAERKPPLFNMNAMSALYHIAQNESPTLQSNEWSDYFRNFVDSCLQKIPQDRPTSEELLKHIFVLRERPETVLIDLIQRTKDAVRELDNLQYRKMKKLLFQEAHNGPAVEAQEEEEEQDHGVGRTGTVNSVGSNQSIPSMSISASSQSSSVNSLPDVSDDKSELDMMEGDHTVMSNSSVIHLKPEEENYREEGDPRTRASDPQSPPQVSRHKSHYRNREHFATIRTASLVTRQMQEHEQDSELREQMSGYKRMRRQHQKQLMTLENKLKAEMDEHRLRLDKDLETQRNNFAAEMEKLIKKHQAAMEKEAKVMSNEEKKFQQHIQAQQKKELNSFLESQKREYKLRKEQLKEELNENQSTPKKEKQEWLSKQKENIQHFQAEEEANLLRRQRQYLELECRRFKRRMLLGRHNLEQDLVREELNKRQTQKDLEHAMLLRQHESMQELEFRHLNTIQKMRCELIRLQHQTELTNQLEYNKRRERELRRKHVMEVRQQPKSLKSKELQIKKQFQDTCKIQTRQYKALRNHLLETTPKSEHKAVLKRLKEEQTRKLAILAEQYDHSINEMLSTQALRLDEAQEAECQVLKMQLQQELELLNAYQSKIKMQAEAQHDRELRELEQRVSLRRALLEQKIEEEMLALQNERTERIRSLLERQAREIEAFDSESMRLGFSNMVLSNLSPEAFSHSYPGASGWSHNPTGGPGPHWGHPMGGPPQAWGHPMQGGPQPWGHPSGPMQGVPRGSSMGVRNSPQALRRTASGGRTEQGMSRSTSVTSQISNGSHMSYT

[7] = molecular target: T2, Serine/threonine-protein kinase TAO1 (Homo sapiens); conditions: at 10 µM
[8] = molecular target: T3, Serine/threonine-protein kinase TAO3 (Homo sapiens) (UniProt Q9H2K8); conditions: at 1 µM
T3 sequence (whole entry): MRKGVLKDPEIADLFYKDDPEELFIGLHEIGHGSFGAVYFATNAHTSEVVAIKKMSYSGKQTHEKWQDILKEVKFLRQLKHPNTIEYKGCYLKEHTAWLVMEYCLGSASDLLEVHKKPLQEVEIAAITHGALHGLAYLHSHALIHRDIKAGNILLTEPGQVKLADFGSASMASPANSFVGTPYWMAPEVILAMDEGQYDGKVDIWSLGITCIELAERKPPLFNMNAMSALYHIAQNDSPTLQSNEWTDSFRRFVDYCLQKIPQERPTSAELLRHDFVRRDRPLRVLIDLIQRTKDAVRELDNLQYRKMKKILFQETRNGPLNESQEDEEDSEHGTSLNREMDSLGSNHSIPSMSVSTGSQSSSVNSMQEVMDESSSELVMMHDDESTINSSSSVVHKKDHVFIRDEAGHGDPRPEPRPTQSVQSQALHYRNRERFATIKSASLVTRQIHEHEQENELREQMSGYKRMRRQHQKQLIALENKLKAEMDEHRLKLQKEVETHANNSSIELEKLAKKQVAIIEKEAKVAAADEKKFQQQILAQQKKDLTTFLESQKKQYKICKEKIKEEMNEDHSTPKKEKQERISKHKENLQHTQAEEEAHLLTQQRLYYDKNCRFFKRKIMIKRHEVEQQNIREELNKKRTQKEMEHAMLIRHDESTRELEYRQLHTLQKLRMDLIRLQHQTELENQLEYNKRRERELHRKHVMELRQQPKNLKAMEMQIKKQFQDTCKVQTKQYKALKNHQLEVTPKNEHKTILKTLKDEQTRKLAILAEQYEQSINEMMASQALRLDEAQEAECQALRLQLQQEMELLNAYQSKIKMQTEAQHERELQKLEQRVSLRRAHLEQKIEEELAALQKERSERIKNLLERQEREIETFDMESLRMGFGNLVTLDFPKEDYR

[9] = molecular target: T3, Serine/threonine-protein kinase TAO3 (Homo sapiens); conditions: at 10 µM
[10] = molecular target: T4, Serine/threonine-protein kinase TBK1 (Homo sapiens) (UniProt Q9UHD2); conditions: at 1 µM
T4 sequence (whole entry): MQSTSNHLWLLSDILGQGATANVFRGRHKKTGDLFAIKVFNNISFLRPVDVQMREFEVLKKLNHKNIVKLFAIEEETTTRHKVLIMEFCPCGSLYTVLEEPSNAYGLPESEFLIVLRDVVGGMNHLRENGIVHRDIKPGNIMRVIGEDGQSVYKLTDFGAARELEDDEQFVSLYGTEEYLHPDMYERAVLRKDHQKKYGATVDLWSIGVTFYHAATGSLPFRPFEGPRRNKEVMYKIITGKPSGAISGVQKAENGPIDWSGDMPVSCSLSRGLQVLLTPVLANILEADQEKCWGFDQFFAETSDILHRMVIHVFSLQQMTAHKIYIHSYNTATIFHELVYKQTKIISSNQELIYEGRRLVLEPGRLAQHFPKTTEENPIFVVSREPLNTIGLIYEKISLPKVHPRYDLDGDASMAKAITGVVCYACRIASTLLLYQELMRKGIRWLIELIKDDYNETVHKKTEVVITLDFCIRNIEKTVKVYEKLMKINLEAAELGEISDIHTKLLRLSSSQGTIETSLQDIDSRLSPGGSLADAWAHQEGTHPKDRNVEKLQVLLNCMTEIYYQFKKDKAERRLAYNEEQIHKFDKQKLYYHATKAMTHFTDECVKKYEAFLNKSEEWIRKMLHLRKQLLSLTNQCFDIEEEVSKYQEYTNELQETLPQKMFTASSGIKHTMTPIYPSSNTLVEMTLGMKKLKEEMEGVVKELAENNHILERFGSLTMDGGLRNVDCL

[11] = molecular target: SRSF protein kinase 1 (Homo sapiens) (UniProt Q96SB4); conditions: at 1 µM
Chain of SRSF protein kinase 1 (Homo sapiens) (Q96SB4 whole entry): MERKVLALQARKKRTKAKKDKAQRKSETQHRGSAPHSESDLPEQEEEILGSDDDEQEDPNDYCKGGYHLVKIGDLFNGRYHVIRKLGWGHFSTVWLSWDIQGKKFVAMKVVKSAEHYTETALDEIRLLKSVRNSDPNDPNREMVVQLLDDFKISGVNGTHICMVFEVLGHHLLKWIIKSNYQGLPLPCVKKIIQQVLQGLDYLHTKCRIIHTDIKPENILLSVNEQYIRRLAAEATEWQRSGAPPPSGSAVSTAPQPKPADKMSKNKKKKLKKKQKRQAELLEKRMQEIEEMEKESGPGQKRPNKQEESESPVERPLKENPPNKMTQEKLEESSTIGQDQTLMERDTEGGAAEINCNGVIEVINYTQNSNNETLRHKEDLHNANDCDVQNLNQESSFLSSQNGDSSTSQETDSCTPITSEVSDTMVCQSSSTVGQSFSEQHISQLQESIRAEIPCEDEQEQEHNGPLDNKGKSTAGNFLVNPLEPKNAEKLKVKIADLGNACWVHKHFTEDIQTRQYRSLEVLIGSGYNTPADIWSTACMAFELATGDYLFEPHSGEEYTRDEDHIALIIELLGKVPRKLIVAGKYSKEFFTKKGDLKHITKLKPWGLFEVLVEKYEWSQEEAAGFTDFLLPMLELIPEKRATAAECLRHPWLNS

[12] = molecular target: Serine/threonine-protein kinase 33 (Homo sapiens) (UniProt Q9BYT3); conditions: at 1 µM
Chain of Serine/threonine-protein kinase 33 (Homo sapiens) (Q9BYT3 whole entry, looked up): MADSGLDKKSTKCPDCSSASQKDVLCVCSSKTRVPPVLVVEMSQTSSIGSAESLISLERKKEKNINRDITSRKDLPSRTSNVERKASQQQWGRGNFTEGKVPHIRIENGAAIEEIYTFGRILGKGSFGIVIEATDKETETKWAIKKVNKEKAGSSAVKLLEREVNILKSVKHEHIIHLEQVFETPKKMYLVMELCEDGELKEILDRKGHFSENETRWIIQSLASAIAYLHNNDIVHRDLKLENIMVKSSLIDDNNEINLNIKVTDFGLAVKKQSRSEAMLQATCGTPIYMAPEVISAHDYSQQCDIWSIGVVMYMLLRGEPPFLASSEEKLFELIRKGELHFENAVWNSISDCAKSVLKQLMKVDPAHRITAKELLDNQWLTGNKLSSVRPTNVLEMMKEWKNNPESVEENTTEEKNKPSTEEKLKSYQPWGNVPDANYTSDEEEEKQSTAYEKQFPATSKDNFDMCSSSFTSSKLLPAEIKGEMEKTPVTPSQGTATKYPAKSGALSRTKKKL

[13] = molecular target: Serine/threonine-protein kinase 33 (Homo sapiens) (UniProt Q9BYT3); conditions: at 10 µM
[14] = molecular target: T5, Serine/threonine-protein kinase TAO2 (Homo sapiens) (UniProt Q9UL54); conditions: at 10 µM
T5 sequence (whole entry): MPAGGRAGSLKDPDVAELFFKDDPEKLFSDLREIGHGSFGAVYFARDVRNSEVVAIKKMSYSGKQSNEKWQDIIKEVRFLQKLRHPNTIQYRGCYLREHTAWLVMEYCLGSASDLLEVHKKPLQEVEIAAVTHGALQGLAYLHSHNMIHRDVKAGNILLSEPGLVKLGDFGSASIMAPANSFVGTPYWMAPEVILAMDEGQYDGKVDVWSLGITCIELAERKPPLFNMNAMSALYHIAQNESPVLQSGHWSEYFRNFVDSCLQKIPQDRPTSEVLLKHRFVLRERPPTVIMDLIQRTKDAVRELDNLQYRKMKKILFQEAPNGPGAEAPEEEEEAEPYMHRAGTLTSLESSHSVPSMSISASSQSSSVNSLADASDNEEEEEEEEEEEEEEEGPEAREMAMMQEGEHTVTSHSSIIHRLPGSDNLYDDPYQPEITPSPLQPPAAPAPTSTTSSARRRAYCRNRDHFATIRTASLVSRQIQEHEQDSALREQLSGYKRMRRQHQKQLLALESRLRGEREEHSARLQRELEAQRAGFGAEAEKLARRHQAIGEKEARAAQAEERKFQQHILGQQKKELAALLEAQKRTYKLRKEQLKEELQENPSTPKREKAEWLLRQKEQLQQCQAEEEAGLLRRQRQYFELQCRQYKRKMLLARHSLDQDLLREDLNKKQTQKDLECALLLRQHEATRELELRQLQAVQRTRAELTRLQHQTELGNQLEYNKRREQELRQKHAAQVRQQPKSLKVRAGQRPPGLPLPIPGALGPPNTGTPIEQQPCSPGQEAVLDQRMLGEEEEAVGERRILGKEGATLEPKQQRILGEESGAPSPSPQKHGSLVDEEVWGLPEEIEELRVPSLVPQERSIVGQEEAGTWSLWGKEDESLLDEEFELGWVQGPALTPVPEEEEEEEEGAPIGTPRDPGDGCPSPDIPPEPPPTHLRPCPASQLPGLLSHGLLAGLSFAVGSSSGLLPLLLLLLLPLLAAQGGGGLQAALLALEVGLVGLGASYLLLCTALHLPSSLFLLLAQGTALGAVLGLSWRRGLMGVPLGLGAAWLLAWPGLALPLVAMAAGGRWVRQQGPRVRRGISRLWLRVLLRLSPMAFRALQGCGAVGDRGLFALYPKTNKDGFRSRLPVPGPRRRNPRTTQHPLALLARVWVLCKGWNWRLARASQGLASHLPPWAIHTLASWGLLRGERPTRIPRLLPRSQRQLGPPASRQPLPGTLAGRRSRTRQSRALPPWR

[15] = molecular target: Serine/threonine-protein kinase PLK2 (Homo sapiens) (UniProt Q9NYY3); conditions: at 10 µM
Chain of Serine/threonine-protein kinase PLK2 (Homo sapiens) (Q9NYY3 whole entry, looked up): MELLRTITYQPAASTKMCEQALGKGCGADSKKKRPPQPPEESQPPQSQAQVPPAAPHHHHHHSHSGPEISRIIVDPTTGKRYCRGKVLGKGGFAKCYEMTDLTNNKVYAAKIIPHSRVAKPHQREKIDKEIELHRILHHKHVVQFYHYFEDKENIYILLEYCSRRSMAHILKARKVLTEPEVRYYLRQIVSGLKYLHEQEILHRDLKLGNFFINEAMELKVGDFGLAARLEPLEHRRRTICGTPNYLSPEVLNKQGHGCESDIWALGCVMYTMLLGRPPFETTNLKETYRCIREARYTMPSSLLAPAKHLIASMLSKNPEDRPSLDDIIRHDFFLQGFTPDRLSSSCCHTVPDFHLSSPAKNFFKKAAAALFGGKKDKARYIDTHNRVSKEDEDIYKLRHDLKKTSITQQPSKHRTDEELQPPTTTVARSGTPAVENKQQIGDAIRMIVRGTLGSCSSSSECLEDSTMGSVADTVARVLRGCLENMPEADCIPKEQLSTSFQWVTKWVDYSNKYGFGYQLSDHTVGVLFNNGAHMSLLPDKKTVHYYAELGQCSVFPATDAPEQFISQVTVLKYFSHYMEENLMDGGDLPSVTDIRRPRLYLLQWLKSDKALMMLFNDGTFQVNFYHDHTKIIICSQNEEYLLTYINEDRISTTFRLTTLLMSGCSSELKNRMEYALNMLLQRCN

Chain of Serine/threonine-protein kinase SIK1 (Homo sapiens) (P57059 whole entry): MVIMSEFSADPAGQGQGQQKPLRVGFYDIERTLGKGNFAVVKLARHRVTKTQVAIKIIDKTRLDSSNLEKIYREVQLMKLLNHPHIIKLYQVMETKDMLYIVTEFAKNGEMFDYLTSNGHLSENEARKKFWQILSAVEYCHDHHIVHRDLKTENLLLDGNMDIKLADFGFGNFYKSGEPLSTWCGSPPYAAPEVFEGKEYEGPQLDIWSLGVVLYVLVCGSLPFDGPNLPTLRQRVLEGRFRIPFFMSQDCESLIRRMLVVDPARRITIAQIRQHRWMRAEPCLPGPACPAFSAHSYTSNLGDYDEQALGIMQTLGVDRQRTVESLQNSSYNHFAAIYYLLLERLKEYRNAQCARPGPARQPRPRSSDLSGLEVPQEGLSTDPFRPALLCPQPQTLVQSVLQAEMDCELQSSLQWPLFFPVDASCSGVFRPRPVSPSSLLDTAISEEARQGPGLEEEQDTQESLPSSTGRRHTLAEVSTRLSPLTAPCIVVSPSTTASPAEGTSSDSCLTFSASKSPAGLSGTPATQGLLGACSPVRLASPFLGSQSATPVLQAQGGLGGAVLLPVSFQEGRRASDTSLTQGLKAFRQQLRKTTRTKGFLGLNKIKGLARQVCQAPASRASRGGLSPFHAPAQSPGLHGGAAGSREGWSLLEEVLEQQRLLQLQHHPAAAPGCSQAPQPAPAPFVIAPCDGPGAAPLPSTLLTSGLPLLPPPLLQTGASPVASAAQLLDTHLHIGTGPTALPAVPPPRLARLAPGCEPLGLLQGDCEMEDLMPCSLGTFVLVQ

O=C1NC(=O)C(c2cn(CCCO)c3ncccc23)=C1c1cnccn1
residual activity [1]: 84% | residual activity [2]: 93% | residual activity [3]: 96% | residual activity [4]: 94% | residual activity [5]: 81% | residual activity [6]: 86% | residual activity [7]: 69% | residual activity [8]: 83% | residual activity [9]: 77% | residual activity [10]: 92%

CCOc1nc(NC(=O)Cc2cc(OC)ccc2OC)cc(N)c1C#N
residual activity [10]: 79%

Cc1cc(C)c(/C=C2\C(=O)Nc3ccccc32)[nH]1
residual activity [11]: 104% | residual activity [12]: 69% | residual activity [13]: 47% | residual activity [4]: 76% | residual activity [5]: 71% | residual activity [14]: 105%

Oc1cccc(-c2nc(N3CCOCC3)c3oc4ncccc4c3n2)c1
residual activity [1]: -1% | residual activity [15]: 98% | residual activity [2]: 131% | residual activity [3]: 94% | residual activity [7]: 94% | residual activity [9]: 93% | residual activity [10]: 82%
